Records with an inconclusive call do not appear. The source made the active and inactive calls. The call rests on the fitted dose curve; in most records, active means well fitted inhibition curve with a large enough effect; inconclusive means small, poorly fitted or top-dose-only effect; inactive means flat fitted curve, though single readings scatter.
Tests used:
Experiment in all cases: qHTS profiling for inhibitors of Plasmodium falciparum proliferation (AID 504749); further: nearly all actives have a fitted effect of over 60% in size
CP238 = conditions: P. falciparum in erythrocytes, SYBR Green DNA, 72 h; series mostly up to 28.7 µM
In short: (§1)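 Readout was DNA-dye fluorescence from lysed cultures, ex 485/em 535 nm. Parasitized red cells had grown 72 h with compound; data scaled between 0.29 uM artemisinin and DMSO wells and corrected using vehicle-only plates.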

CP247 = conditions: P. falciparum in erythrocytes, SYBR Green DNA, 72 h; series mostly up to 28.7 µM
In short: as §1

CP250 = conditions: P. falciparum in erythrocytes, SYBR Green DNA, 72 h; series mostly up to 28.7 µM
In short: as §1

CP252 = conditions: P. falciparum in erythrocytes, SYBR Green DNA, 72 h; series mostly up to 28.7 µM
In short: as §1

CP256 = conditions: P. falciparum in erythrocytes, SYBR Green DNA, 72 h
In short: as §1

CP260 = conditions: P. falciparum in erythrocytes, SYBR Green DNA, 72 h; series mostly up to 28.7 µM
In short: as §1

CP265 = conditions: P. falciparum in erythrocytes, SYBR Green DNA, 72 h; series mostly up to 28.7 µM
In short: as §1

CP266 = conditions: P. falciparum in erythrocytes, SYBR Green DNA, 72 h; series mostly up to 28.7 µM
In short: as §1

CP268 = conditions: P. falciparum in erythrocytes, SYBR Green DNA, 72 h; series mostly up to 28.7 µM
In short: as §1

CP269 = conditions: P. falciparum in erythrocytes, SYBR Green DNA, 72 h; series mostly up to 28.7 µM
In short: as §1

CP286 = conditions: P. falciparum in erythrocytes, SYBR Green DNA, 72 h; series mostly up to 28.7 µM
In short: as §1

CP291 = conditions: P. falciparum in erythrocytes, SYBR Green DNA, 72 h; series mostly up to 28.7 µM
In short: as §1

CP297 = conditions: P. falciparum in erythrocytes, SYBR Green DNA, 72 h; series mostly up to 28.7 µM
In short: as §1

CP305 = conditions: P. falciparum in erythrocytes, SYBR Green DNA, 72 h; series mostly up to 28.7 µM
In short: as §1

CP315 = conditions: P. falciparum in erythrocytes, SYBR Green DNA, 72 h; series mostly up to 28.7 µM
In short: as §1

CP325 = conditions: P. falciparum in erythrocytes, SYBR Green DNA, 72 h; series mostly up to 28.7 µM
In short: as §1

CP329 = conditions: P. falciparum in erythrocytes, SYBR Green DNA, 72 h; series mostly up to 28.7 µM
In short: as §1

CP335 = conditions: P. falciparum in erythrocytes, SYBR Green DNA, 72 h
In short: as §1

DFO2036 = conditions: P. falciparum in erythrocytes, SYBR Green DNA, 72 h; series mostly up to 28.7 µM
In short: as §1

CP262 = conditions: P. falciparum in erythrocytes, SYBR Green DNA, 72 h; series mostly up to 28.7 µM
In short: as §1

Measured: Potency
Potency means the concentration at half of the fitted maximal effect.

C=CCNC1=C2C[C@@H](C)C[C@H](OC)[C@H](O)[C@@H](C)/C=C(\C)[C@H](OC(N)=O)[C@@H](OC)/C=C\C=C(/C)C(=O)NC(=CC1=O)C2=O
active: CP238 1580 nM | CP247 2240 nM | CP250 2240 nM | CP252 1780 nM | CP256 2240 nM | CP260 2240 nM | CP265 2000 nM | CP266 10700 nM | CP268 5360 nM | CP269 1690 nM | CP286 3550 nM | CP291 4260 nM | CP297 1690 nM | CP305 4780 nM | CP315 3790 nM | CP325 4260 nM | CP329 4260 nM | CP335 1690 nM | DFO2036 2000 nM

CCCOc1ccc2nc(NC(=O)OC)sc2c1
not listed: CP256 | CP335
inactive: all other assays above

COC1C(OC(=O)/C=C/C=C/C=C/C=C/C(=O)O)CCC2(CO2)C1C1(C)OC1CC=C(C)C (stereo not drawn)
active: CP256 70.8 nM | CP268 3380 nM | CP291 8490 nM | CP315 1690 nM | CP325 7570 nM | CP329 601 nM

Source: PubChem BioAssay (NCATS)
